Assay outcomes (PubChem)
A selection: hits, their analogues and other compounds. The true share with any hit is near 3.1%.
GLS inhibitor: qHTS for Inhibitors of Glutaminase (GLS); GLS enzymatic activity, qHTS titration; Potency, µM (titrated, usually from 45.5 µM), without a hit: at the highest dose activity change, negative = inhibition, usual class: inhibitors; Glutaminase kidney isoform, mitochondrial (Homo sapiens), O94925; AID 624170, 2012; 0.21% of 410,000 active; also: potency is read from the fitted curve at half-maximal effect
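hKGA in 45 mM KH2PO4 (pH 8.2), 0.02% Tween-20 with compound, then 1mM L-Glutamine (stock as added) plus glutamate oxidase/HRP/Amplex red coupling mix. Fluorescence read initially and after 30 min at RT; signal change reflects glutamate formation.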
GCN5L2 inh: qHTS Assay for Inhibitors of GCN5L2; GCN5L2 HAT assay, ThioGlo1 CoA-SH fluorescence; 0.21% of 390,000 active; Potency, µM (series often up to 58.9 µM), without a hit: top-dose activity change, negative = inhibition, most hits filed as inhibitors; also: potency is read from the fitted curve at half-maximal effect
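Fluorescence readout, Ex340nm/Em540nm: ThioGlo1 (50uM final) reacts with free CoA thiol released as 20nM GCN5L2 acetylates H3(1-25) peptide (75uM) using acetyl-CoA (70uM). Compound and enzyme sat 15 min beforehand; 20 min room-temperature reaction.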
PLK1 PBD block: qHTS for Inhibitors of PLK1-PDB (polo-like kinase 1 - polo-box domain): Primary Screen; Serine/threonine-protein kinase PLK1 (Homo sapiens), P53350; Plk1 PBD binding of FITC phosphopeptide, fluorescence polarization; Potency, µM, for the others: max response, negative = inhibition, usual class: inhibitors; 2.8% of 360,000 active; AID 720504, 2013; also: potency is read from the fitted curve at half-maximal effect; series mostly up to about 57 µM; nearly all actives have a fitted effect of over 65% in size
VDR inhibitor: Inhibitors of the vitamin D receptor (VDR): qHTS; Vitamin D3 receptor (Homo sapiens), P11473; Potency, µM, for the others: max response, negative = inhibition, most hits filed as inhibitors; AID 504847, 2011; 0.93% of 400,000 active; VDR-SRC2-3 peptide fluorescence polarization, 2 h; also: potency is read from the fitted curve at half-maximal effect
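After 23 nl compound addition and a short centrifugation, plates sat for 2 hours at ambient temperature; polarization of fluorescence then indicated loss of VDR binding to peptide SRC2-3.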
PI4K2A inh: qHTS for small molecular inhibitors of PI4K2A. Phosphatidylinositol 4-kinase type 2-alpha (Homo sapiens), Q9BTU6. AID 1346378, 2018. purified PI4K2A, ADP-Glo luminescence, 1 h; stronger effect = lower value. activity change, negative = inhibition, % at 76.9 µM. 0.13% of 420,000 active; in the data active = activity change below about -50%; inconclusive = mostly about -30% to -49%;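 also: -100% = wells without enzyme as full effect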
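In this quantitative HTS, ADP production by PI4K2A was quantified luminescently after 1 h at ambient temperature; 100 microM adenosine served as plate-quality control.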
Numbers without * were called inactive; i = inactive; ? = inconclusive; . = no result shown. Unless noted, calls follow the shape of the dose curve; as a rule, active = well fitted curve in the direction sought with a large enough effect; inconclusive = small, poorly fitted or top-dose-only effect, or another doubt; inactive = no such curve, though single readings can be large; an effect the other way counts as inactive or inconclusive. Unless noted, % is scaled to controls: 0 for no effect and ±100 for the full control effect.

SMILES	GLS inhibitor	GCN5L2 inh	PLK1 PBD block	VDR inhibitor	PI4K2A inh
Cc1ccn2c(=O)cc(COc3ccc(NC(=O)C(C)(C)C)cc3)nc2c1	-3%	-5%	.	-4%	-1
CCCCC(=O)NC(c1ccc(Cl)cc1)c1ccc2cccnc2c1O (stereo unspecified)	59%	.	27µM*	?	13
CCC1CCc2sc(C(=O)Nc3cc(S(=O)(=O)N4CCOCC4)ccc3OC)cc2C1 (stereo unspecified)	.	.	.	.	1
Cc1ccc(NC(=O)c2sc3ncn(Cc4cccc(F)c4)c(=O)c3c2C)c(Br)c1	0%	-1%	.	-2%	-3
Nn1c(SCC(=O)Nc2cccnc2Cl)nnc1-c1ccccc1	-24%	?	4.7µM*	79µM*	-1
C=C(C)C(=O)Nc1cccc(C2=NOC3(C2)C[C@@H](C(N)=O)N(C(=O)c2ccc(Cl)cc2)C3)c1 (stereo partly specified)	10µM*	4%	24µM*	-7%	-8
CC(C)C[C@@H](NC(=O)[C@@H](COC(C)(C)C)NC(=O)[C@H](Cc1ccc(O)cc1)NC(=O)[C@@H](CO)NC(=O)[C@@H](Cc1c[nH]c2ccccc12)NC(=O)[C@@H](Cc1cnc[nH]1)NC(=O)[C@@H]1CCC(=O)N1)C(=O)N[C@H](CCCN=C(N)N)C(=O)N1CCC[C@H]1C(=O)NNC(N)=O	39%	.	.	.	.
CN1CCN(c2oc(-c3ccc(OCc4ccc(Cl)cc4)cc3)nc2C#N)CC1	.	.	.	3%	.
Cc1oc(-c2cccs2)nc1CS(=O)CC(=O)NC1CCCCCC1 (stereo unspecified)	0%	-4%	21µM*	?	-11
CC(=O)Oc1ccc(N2C(=O)C3C(C2=O)C(C(=O)c2ccc(Cl)cc2)N2CCCC32)cc1 (stereo unspecified)	1%	-16%	24µM*	-5%	1
CCCCN(CCCC)S(=O)(=O)c1ccc(N2CCCC2=O)c([N+](=O)[O-])c1	?	.	15µM*	?	0
N#CC1=C(N)SC2(CCCCC2)SC1c1ccccc1 (stereo unspecified)	12%	?	21µM*	-29%	20
COc1ccccc1OCCNc1nc2c(c(=O)n(C)c(=O)n2C)n1C	-16%	1%	19µM*	?	5
S=C(c1ccc(Cl)cc1)N1CCN(Cc2ccccc2)CC1	-1%	-3%	-16%	16%	0
N#Cc1c(NC(=O)c2ccc(Br)o2)n(-c2ccccc2)c2nc3ccccc3nc12	5%	-2%	?	8.9µM*	-52*
COc1ccc(C(=O)N(Cc2ccc(C(C)C)cc2)C2CCS(=O)(=O)C2)cc1 (stereo unspecified)	3%	-17%	.	-13%	-3
CCCNC(=O)N(C)C[C@H]1Oc2ncc(C#CCc3ccccc3)cc2C(=O)N([C@H](C)CO)C[C@H]1C	-3%	.	27µM*	.	-10
O=c1c2cc(Cl)ccc2[nH]c(=S)n1Cc1ccco1	-1%	-1%	?	2%	-3
CCOC(=O)N1CCN(Cc2ccc(O)c3ncccc23)CC1	2%	?	27µM*	?	-5
Cc1ccc(C(=O)C=Cc2cccc(C)c2)cc1	-5%	.	-3%	?	17
Cc1cc(Cl)nc(-n2nc(C)cc2C)n1	-3%	-5%	-6%	-12%	-3
CC1Cc2ccccc2N1C(=O)COC(=O)CCc1nc2ccccc2c(=O)[nH]1 (stereo unspecified)	?	15%	4.2µM*	?	-6
O=c1[nH][nH]c2c(N=Cc3ccccc3O)ccc(F)c12	11µM*	?	11µM*	?	-27
Cc1ccc2nc(Nc3ccc(Br)cc3)nc(-c3ccccc3)c2c1	-7%	-4%	.	-15%	3
CCOC(=O)c1ccc2nc(C(F)(F)F)[nH]c(=O)c2c1	29%	1%	27µM*	-4%	-7
SMILES	GLS inhibitor	GCN5L2 inh	PLK1 PBD block	VDR inhibitor	PI4K2A inh
Cn1c(=O)c2[nH]c(-c3ccccc3)c(O)c2n(C)c1=O	33%	-5%	27µM*	-19%	4
O=C(COc1cccc2ccccc12)N/N=C/C=C/c1ccccc1	-5%	-9%	-6%	10%	9
O=C(N/N=C/c1coc2ccc(Cl)cc2c1=O)c1cc(O)cc(O)c1	?	-2%	27µM*	-6%	1
CSc1ccc(/C=C/C(=O)Nc2ccccc2)cc1	3%	-3%	-4%	-2%	-52*
Cc1ccc(-c2ccc(/C=C3\SC(N4CCOCC4)=NC3=O)o2)cc1	?	-11%	-20%	-2%	-2
COc1cc(NC(=O)NC2CCCCN(Cc3cccc(Cl)c3)C2=O)cc(OC)c1 (stereo unspecified)	.	.	.	.	3
COc1ccc(S[C@]2(C(=O)N3CCOCC3)CC(=O)N(c3ccsc3)[C@@H]2c2ccc(OC)cc2)cc1	.	.	.	.	4
CCOc1nc(C#N)nc(N2CCOCC2)n1	.	.	.	-24%	.
COCCNC(=S)Nc1ccc(N2CCCCC2)cc1	18%	-12%	3.8µM*	32µM*	-1
O=C(O)CN1C(=O)/C(=C\c2cc(Br)ccc2OCc2ccc(Cl)cc2)SC1=S	28%	-26%	8.4µM*	40µM*	-2
CCCC(=O)O[C@]1(C(=O)COC(=O)CC)CC[C@H]2[C@@H]3CCC4=CC(=O)CC[C@]4(C)[C@H]3[C@@H](O)C[C@@]21C	.	.	.	.	i
CSc1nc(=NC(C)=O)ss1	-2%	?	7.9µM*	?	3
CCO/C=C1\C(=O)N(c2ccccc2)C(=O)c2ccccc21	-6%	-3%	-19%	-15%	-5
COC(=O)[C@]12C[C@H](CC(=O)NCCCN3CCCC3=O)C(=O)N(Cc3cccc4ccccc34)C1=C[C@H](C(C)(C)C)O[C@@H]2C	.	.	.	.	-2
COc1ccc(C2Nc3ccccc3C(=O)N2Cc2ccc(C)o2)cc1COc1c(C)cccc1C (stereo unspecified)	.	.	.	.	0
CC1=NN(c2ccc(Cl)cc2)C(=O)C1	-2%	-4%	2%	?	?
COc1cc(/C=C2/NC(=O)N(CC(=O)Nc3cccc(C)c3)C2=O)ccc1OCC(N)=O	-9%	0%	27µM*	?	3
O=C(O)c1ccccc1N/N=C/c1cc(Br)cc(Br)c1O	?	-27%	21µM*	?	0
Cc1sc2nc(-c3ccncc3)[nH]c(=O)c2c1-c1ccccc1	.	0%	.	.	.
O=C(CSc1nnc2c(n1)[nH]c1ccccc12)Nc1ccc2c(c1)OCO2	0%	-4%	27µM*	-8%	-12
Cn1c(=O)c2[nH]c(SCC(=O)NCCc3cccc(F)c3)nc2n(C)c1=O	.	.	.	.	-5
CCc1ccccc1NC(=O)c1nnn(CC(=O)Nc2cccc(C)c2)c1N	4%	-6%	-8%	-1%	0
Nn1c(SCc2cn3ccccc3n2)nnc1-c1ccncc1	1%	-4%	-12%	1%	2
O=C(O)c1cc(-c2ccco2)nc2ccccc12	?	?	?	79µM*	-11
